# IL1B secr inh = qHTS for Inhibitors of Inflammasome Signaling: IL-1-beta AlphaLISA Primary Screen. THP-1 LPS/ATP IL-1B secretion, AlphaLISA, 16 h; hits give low values. activity change, % at 57.5 µM. 360,000 compounds, 4.7% hits; in the data active = activity change below about -50%; inconclusive = mostly about -30% to -49%
#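 Secreted IL-1B measured by AlphaLISA bead assay after 16 h compound exposure of THP-1 cells; compounds (final up to 57.5 uM) added 1 h before LPS (250 ng/mL) and ATP (1.25 mM) stimulation; lower signal means less secretion.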
# MCF10A rerep = A quantitative high throughput screen for small molecules that induce DNA re-replication in MCF 10a normal breast cells. MCF 10A DNA re-replication, Hoechst nuclear intensity, 48 h. AID 624296, 2012. 350,000 compounds, 2.9% hits. Potency, µM (series often up to 46.1 µM), hits mostly activators; note: nearly all actives have a fitted effect of over 50% in size
# DT40 TDP1 CPT = qHTS for Inhibitors of human tyrosyl-DNA phosphodiesterase 1 (TDP1): qHTS in cells in presence of CPT | 420,000 compounds, 12% hits | Potency, µM (highest dose often 46.2 µM), most hits filed as inhibitors | AID 686979, 2013 | chicken DT40 Tdp1-/-;hTDP1 cells + 20 nM CPT, ATP luminescence, 48 h; note: nearly all actives have a fitted effect of over 55% in size
#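 Chicken DT40 Tdp1-/- cells stably complemented with human TDP1 were seeded at 400 cells/well in medium containing 20 nM camptothecin, exposed to pin-transferred compounds, and grown at 37 °C for at least 48 hr. Viability was read as ATP luminescence.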
# DT40 TDP1 no CPT = qHTS for Inhibitors of human tyrosyl-DNA phosphodiesterase 1 (TDP1): qHTS in cells in absence of CPT; DT40 Tdp1-/- hTDP1 cells, no CPT, ATP luminescence, 48 h; Potency, µM (highest dose often 46.2 µM), most hits filed as inhibitors; 420,000 compounds, 15% hits; AID 686978, 2013; note: nearly all actives have a fitted effect of over 55% in size
#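 Seeded 400 DT40-hTDP1 cells/well (vehicle DMSO, no 20 nM CPT); pinned compounds; ≥48 hr at 37 °C; CellTiter-Glo luminescence as viability measure.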
# SW480 rerep = A quantitative high throughput screen for small molecules that induce DNA re-replication in SW480 colon adenocarcinoma cells | SW480 DNA re-replication, Hoechst DNA content imaging, 48 h | Potency, µM (highest dose often 46.1 µM), actives largely listed as activators | 340,000 compounds, 1.8% hits; note: nearly all actives have a fitted effect of over 55% in size
#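 Treated cells incubate 48 hr (37 C, 5% CO2), are stained 40 min with Hoechst, and nuclear fluorescence is enumerated; a rise in nuclei with high DNA signal marks re-replication.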
# Chronic BCR inh = qHTS Assay to Find Inhibitors of Chronic Active B-Cell Receptor Signaling | ABC-DLBCL IkBa-CBG/CBR reporter, luminescence ratio, 4 h | Potency, µM (doses to about 46.1 µM), most hits filed as inhibitors | 340,000 compounds, 0.05% hits | AID 493014, 2011; active = well fitted inhibition curve with a large enough effect in the signal ratio, with a control signal flat, not every such curve was filed as active; inconclusive = small, poorly fitted or top-dose-only effect, or effect the other way, or a change in a side signal; the % refers to the signal ratio
#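 TMD8 ABC-DLBCL cells carrying doxycycline-inducible green luciferase fused to IkappaBalpha plus unfused red luciferase were exposed to compounds (up to 46 uM) for 4 hrs at 37C. Activity came from the overlap-corrected green/red luminescence ratio.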
# Numbers stand for hits; 0 = inactive; ? = inconclusive; - = no result shown; ! = not confirmed by another sample; [ ] = another dose, or the depositor's remark. In the library only some 19% were active in any assay of this set; here they are far more common. Unless noted, calls come from the whole dose curve; as a rule, active = well fitted curve in the direction sought with a large enough effect; inconclusive = small, poorly fitted or top-dose-only effect, or another doubt; inactive = no such curve, though single readings can be large; an effect the other way counts as inactive or inconclusive.
SMILES,IL1B secr inh,MCF10A rerep,DT40 TDP1 CPT,DT40 TDP1 no CPT,SW480 rerep,Chronic BCR inh
Cc1c(Cl)cccc1NC(=O)CC(c1cccs1)N1Cc2ccccc2C1=O (stereo not drawn),-,-,16.4µM,?,-,-
O=C(NCCCN1CCOCC1)c1[nH]c(C(F)(F)F)nc1-c1ccccc1,0,-,0,0,-,-
CCOc1ccccc1C(=O)NC1CC2CCCC(C1)N2Cc1ccc(C)cc1 (stereo not drawn),0,?,?,21µM,0,0
Cn1nnnc1SC1CC(=O)N(c2ccccc2)C1=O (stereo not drawn),0,?,2.6µM,3.3µM,?,?
Cc1ccc2nc(Nc3ccccc3)c(C=O)c(=O)n2c1,0,0,0,0,0[9.22 µM],0
O=C(NNC(=O)c1ccccc1O)c1cccc(Br)c1,0,0,?,?,?,?
CC1CC(C)CN(S(=O)(=O)c2ccc3oc(=O)ccc3c2)C1 (stereo not drawn),0,0,0,0,0,0
CC[C@H](C)C(N)c1cn([C@@H](CC(N)=O)C(=O)N2CCNCC2)nn1 (stereo partly drawn),0,0,0,0,0,0
O=C(/C=C/c1ccccc1)NCCc1ccccc1,0,0,9.2µM,11.6µM,0,?
Cc1ccc(-c2n[nH]c(=O)c3ccccc23)cc1S(=O)(=O)N(C)C,0,0,?,?,0,0
CSCCC(NC(=O)c1ccco1)C(=O)NCC(C)(C)N1CCOCC1 (stereo not drawn),0,0,0,0,0,0
C[C@@H](NC(=O)[C@@H]1CCCN1C(=O)[C@@H]1CCCN1C(=O)OC(C)(C)C)c1ccccc1,0,-,0,0,-,-
O=C(CN1C(=O)COc2ccc(S(=O)(=O)N3CCOCC3)cc21)NCc1ccc(F)cc1,-,-,0,0,-,-
O=C(O)CCCC(=O)N1N=C(c2ccccc2)CC1c1ccc2c(c1)OCO2 (stereo not drawn),0,0,0,0,0,0
O=C(c1ccc(Cl)c([N+](=O)[O-])c1)N1CCN(c2ccccn2)CC1,0,0,0,?,0,0
COc1ccc(NC(=O)N2CCN(S(C)(=O)=O)CC2)cc1,0,0,23µM,?,0,0
COCCn1c(SCC(=O)Nc2cccc(S(N)(=O)=O)c2)nc2cc(Cl)ccc2c1=O,-68.0,?,14.6µM,18.4µM,?,0
Cc1[nH]n(C2=NCCS2)c(=O)c1N=Nc1cccc(C(F)(F)F)c1,0,0,3.66µM,2.59µM,?,0
Cn1c(OCc2cccnc2)nc2c1c(=O)n(Cc1ccccc1)c(=O)n2C,0,0,?,18.4µM,0,0
Cc1ccc(S(=O)(=O)N2[C@@H](c3ccc(Cl)cc3)C(C(=O)OC(C)(C)C)=CC[C@H]2c2ccc(Cl)c(Cl)c2)cc1,0,-,?,15µM,-,-
Cc1ccc(N(Cc2ccccc2)C(=O)c2cc(S(=O)(=O)N3CCOCC3)ccc2Cl)cc1,?,?,12µM,7.3µM,0,0
Cc1noc(C)c1NC(=O)Nc1cccc2c1O[C@H](CN(C)C(=O)Nc1ccc3c(c1)OCO3)[C@@H](C)CN([C@H](C)CO)C2=O,0,?,0,0,0,0
COc1ccc(-c2c(C#N)c(SCC(=O)Nc3ccccc3)nc3c2CCCC3)cc1,0,0[9.22 µM],26µM,?,0,-
COc1cccc(-c2nc3n(n2)C(c2cccs2)C(C(=O)Nc2cccnc2)=C(C)N3)c1 (stereo not drawn),0,0,15µM,?,0,0
Cc1nc2ccccn2c1C(=O)Nc1ccc(Cl)cc1,0,0,0,?,0,0
SMILES,IL1B secr inh,MCF10A rerep,DT40 TDP1 CPT,DT40 TDP1 no CPT,SW480 rerep,Chronic BCR inh
O=C(CSc1nccn1Cc1ccccc1)Nc1nc2ccccc2s1,-,-,?,0,-,-
COc1ccc(-c2nc3ccccc3s2)cc1NC(=O)c1cc(OC)c(OC)c(OC)c1,-,-,?,0,-,-
COc1ccc(NC(=O)c2ccc(S(=O)(=O)N(C)c3ccccc3)cc2)cc1S(=O)(=O)N1CCOCC1,0,-,23.1µM,14.6µM,-,-
O=C(Nc1cccnc1)c1ccc(Cl)c(S(=O)(=O)N2CCc3ccccc32)c1,0,0,0,0,0,0
Cc1ccc(N(C)S(=O)(=O)c2cccc(C(=O)NC3CC(C)(C)NC(C)(C)C3)c2)cc1,0,0,?,0,0,0
CCSc1nnc(NC(=O)c2csc3c2CCCC3)s1,0,?,?,?,14.6µM,0
COC(=O)c1ccccc1NC(=S)N(Cc1ccc2c(c1)OCO2)Cc1cc2ccc(OC)cc2[nH]c1=O,0,0,0,?,0,0
Cc1ccc(-c2nc3cc(C)c(Br)c(C)n3c2CC(C)(C)C)cc1,0,-,9.2µM,16.4µM,-,-
O=C(Nc1ccccc1N1CCCCC1)c1ccc(-c2cccc(Cl)c2)o1,0,16µM,0,?,0,0
O=C(Nc1ccc(C(=O)O)cc1)/C(=C\C=C\c1ccccc1)NC(=O)c1ccccc1Br,0,?,0,0,0,?
CCCNc1nc(-c2ccccc2)c(C(=O)OCC)cc1C#N,0,12µM,2.9µM,2.9µM,16µM,?
Cc1ccc(S(=O)(=O)N2CCN(C(=O)CNC(=O)c3ccc(Br)o3)CC2)cc1,0,0,0,0,0,0
COc1ccccc1OCC(=O)NNC(=S)NC(=O)c1ccco1,0,0,?,18.4µM,0,0
O=C(Nc1cccc2c1CCCC2)c1ccc(Cl)c([N+](=O)[O-])c1,-72.9,?,?,16.4µM,?,0
O=C1NN=C2CCCCCCCCCCC12 (stereo not drawn),0,-,0,0,-,-
COCCCNC(=O)c1c(N)n(-c2ccccc2)c2nc3ccccc3nc12,?,23µM,?,18µM,21µM,?
COc1ccc(C(=O)C(=O)c2ccc(OCCO)cc2)cc1,0,0,0,0,0,0
Cc1cccc(Nc2nnc(-c3ccc(N4CCOCC4)c([N+](=O)[O-])c3)c3ccccc23)c1,-62.1,0,?,18.4µM,0,0
CCOC(=O)C1CCC(CN(Cc2ccc(Cl)cc2)S(=O)(=O)c2cc(Cl)cc(Cl)c2)CC1 (stereo not drawn),-,-,21µM,10µM,-,0
COc1ccccc1NC(=S)N(CCCN1CCOCC1)Cc1cccs1,0,?,0,?,0,0

# Source: PubChem
